Screens from PubChem BioAssay.
Rin1-Abl PPI inh – human Rin1-Abl interaction inhibition; 0.4% of 360,000 active; inhibition, % at 7.35 µM; TR-FRET Rin1/Abl binding, biochemical; AID 588664; in the data active = inhibition above about 5%, passing the limit was not always enough
Target sequence (P00519 whole entry, looked up): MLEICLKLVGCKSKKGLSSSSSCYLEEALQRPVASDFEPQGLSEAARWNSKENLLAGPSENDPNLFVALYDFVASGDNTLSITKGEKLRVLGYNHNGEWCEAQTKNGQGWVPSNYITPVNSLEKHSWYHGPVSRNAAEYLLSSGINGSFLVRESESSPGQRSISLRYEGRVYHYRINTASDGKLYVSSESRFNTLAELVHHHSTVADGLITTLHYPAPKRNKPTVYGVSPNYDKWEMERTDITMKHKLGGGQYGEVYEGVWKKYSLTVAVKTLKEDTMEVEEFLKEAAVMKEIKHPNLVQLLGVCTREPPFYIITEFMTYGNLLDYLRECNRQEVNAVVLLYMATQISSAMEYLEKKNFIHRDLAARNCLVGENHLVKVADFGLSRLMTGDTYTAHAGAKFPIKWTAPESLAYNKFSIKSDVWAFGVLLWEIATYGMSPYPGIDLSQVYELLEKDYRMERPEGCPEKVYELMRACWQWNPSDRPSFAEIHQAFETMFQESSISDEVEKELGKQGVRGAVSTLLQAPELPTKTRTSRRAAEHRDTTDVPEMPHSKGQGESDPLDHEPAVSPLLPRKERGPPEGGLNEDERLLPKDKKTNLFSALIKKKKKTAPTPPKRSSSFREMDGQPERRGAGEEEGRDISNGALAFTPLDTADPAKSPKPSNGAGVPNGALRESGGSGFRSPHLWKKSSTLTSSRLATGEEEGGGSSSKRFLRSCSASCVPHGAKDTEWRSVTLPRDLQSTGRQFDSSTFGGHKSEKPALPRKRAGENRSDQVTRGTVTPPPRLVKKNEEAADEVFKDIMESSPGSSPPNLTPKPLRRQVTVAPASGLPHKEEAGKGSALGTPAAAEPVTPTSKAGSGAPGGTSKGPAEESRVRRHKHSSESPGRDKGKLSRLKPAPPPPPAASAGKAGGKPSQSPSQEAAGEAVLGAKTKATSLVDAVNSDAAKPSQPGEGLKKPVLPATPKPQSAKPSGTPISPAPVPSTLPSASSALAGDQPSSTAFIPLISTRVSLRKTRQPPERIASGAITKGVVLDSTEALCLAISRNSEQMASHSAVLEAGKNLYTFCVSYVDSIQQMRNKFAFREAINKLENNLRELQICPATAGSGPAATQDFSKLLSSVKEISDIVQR
Target sequence (Q13671 whole entry, looked up): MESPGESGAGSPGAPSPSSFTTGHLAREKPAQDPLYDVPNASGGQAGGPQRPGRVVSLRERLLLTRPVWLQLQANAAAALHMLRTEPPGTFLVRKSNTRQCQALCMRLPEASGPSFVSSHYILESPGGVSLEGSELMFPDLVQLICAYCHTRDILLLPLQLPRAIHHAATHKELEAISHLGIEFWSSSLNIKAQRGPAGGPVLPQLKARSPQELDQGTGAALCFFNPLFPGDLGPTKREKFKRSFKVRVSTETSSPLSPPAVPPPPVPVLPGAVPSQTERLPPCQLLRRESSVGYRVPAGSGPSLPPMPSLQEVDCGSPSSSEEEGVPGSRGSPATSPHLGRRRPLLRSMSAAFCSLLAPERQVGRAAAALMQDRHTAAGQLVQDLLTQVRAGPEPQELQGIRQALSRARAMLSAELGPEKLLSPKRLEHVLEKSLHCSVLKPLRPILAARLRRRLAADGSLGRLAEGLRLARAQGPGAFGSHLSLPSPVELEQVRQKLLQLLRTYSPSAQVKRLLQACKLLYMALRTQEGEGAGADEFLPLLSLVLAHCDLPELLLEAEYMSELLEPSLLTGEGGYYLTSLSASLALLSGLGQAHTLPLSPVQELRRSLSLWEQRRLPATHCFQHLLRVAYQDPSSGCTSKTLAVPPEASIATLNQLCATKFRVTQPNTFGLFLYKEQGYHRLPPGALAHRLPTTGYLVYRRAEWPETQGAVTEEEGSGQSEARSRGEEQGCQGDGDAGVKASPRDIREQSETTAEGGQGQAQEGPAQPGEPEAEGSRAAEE
AI-2 QS modul – Vibrio harveyi AI-2 quorum sensing modulation. Vibrio harveyi JMH597 AI-2 luminescence/OD600 ratio, 9 h; active compounds read low; strain lacks LuxN and CqsS sensors; 0 = neutral-control median. activity change, % at 7.5 µM. 0.4% of 300,000 active. AID 2094; in the data active = activity change below about -75%, passing the limit was not always enough;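 also: luminescence divided by OD600 gain over 9 h not by final OD600 alone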
sPLA2-III inh – Blocks human group III sPLA2 activity. QFRET BODIPY PC-A2 liposome hydrolysis, fluorescence. inhibition, % at 12.2 µM. 0.56% of 370,000 active;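 active = inhibition above mean plus 3 SD of compounds lying within the high and low control bounds, cut at about 19% in these data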;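 also: 0% = median of test compound wells and 100% = no enzyme DMSO wells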
ARNT TACC3 PPI – disruptors of human ARNT/TACC3 interaction | Q9Y6A5 | AlphaScreen His-ARNT PAS-B/GST-TACC3 binding, luminescence; TACC3 fragment carries E629A point mutation | inhibition, % at 9.99 µM | 0.66% of 390,000 active | AID 623870;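 active = mean inhibition of replicates at least 50% and at least half of replicates each reaching 50%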;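 also: 0% = complete ARNT plus TACC3 wells and 100% = ARNT alone without TACC3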
Rin1-Abl confirm – confirmation of inhibitors of human Rin1-Abl interaction; shares compounds with Rin1-Abl PPI inh; TR-FRET Rin1-Abl binding, purified proteins; inhibition, % at 7.35 µM; 49% of 1,300 active
GFP quench – counter-screen for Rin1-Abl inhibitors: GFP fluorescence quenchers. inhibition, % at 6.75 µM. shares compounds with Rin1-Abl PPI inh. inhibitors/quenchers counterscreen. 8.5% of 1,300 active;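 also: ABL1-eGFP fusion protein alone without its partner RIN1-SBP; 0% = protein with vehicle and 100% = wells lacking protein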
GFP quench dose – GFP fluorescence interference dose response; shares compounds with Rin1-Abl PPI inh; GFP fluorescence interference/quenching counterscreen; IC50, µM; 230 tested, under 10 active; AID 602182; call rule not given here;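 also: ABL1-eGFP fusion protein alone without its RIN1 binding partner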
* hit, by the source's call; x = not tested or not shown. Shown are actives, neighbours in structure and some others; about 1.5% of the full set was active somewhere. Rule as the data show it, unless noted: active = inhibition above about 6.5%; inactive = the rest.

SMILES | Rin1-Abl PPI inh | AI-2 QS modul | sPLA2-III inh | ARNT TACC3 PPI | Rin1-Abl confirm | GFP quench | others
C[C@@H]1CN([C@H](C)CO)C(=O)c2cccc(NS(C)(=O)=O)c2O[C@@H]1CN(C)S(C)(=O)=O | x | x | x | -1 | x | x
COC(=O)c1ccc(-c2noc(CN(C)CC3CCCCO3)n2)cc1 (stereo not drawn) | -1 | -2 | 12 | -4 | x | x
O=C(Nc1nc2ccccc2[nH]1)c1cccc(S(=O)(=O)N2CCOCC2)c1 | -1 | 43 | 17 | 22 | x | x
Cc1oc2nc(SCCCC(=O)NCCO)nc(N)c2c1C | 36* | -5 | 0 | -7 | 42* | 1 | GFP quench dose=>68
COc1cc(/C=N/NC(=O)C2COc3ccccc3O2)cc(OC)c1OC (stereo not drawn) | -3 | 13 | 9 | -1 | x | x
CCC(=O)Nc1ccc2c(c1)OC[C@H](C)N(C(=O)C1CCC1)C[C@H](C)[C@@H](OC)CN(C)C2=O | x | x | x | -7 | x | x
CCOC(=O)CCCCCC(=O)Nc1ccc2c(c1)C(=O)N([C@H](C)CO)C[C@H](C)[C@@H](CN(C)C(=O)Nc1ccccc1)OCCCC[C@@H](C)O2 | 16* | x | -1 | x | 22* | -1 | GFP quench dose=>68
CC(=O)c1cccc(NC(=O)CNC(=O)c2cc3ccccc3o2)c1 | 17* | 9 | 4 | -5 | -10 | 0
CC=Cc1ccc2n(c1=O)C[C@H]1[C@H](CO)[C@@H](C(=O)NCC)[C@@H]2N1C(=O)c1ccccc1 (mixture of isomers) | x | x | x | -10 | x | x
O=C(Nc1ccc(Oc2ccccc2)cc1)C1CCN(c2c3c(nc4ncnn24)CCC3)CC1 | 6.0* | -66 | -6 | 1 | 12* | 0
Cc1cccc(OCc2nnc3n2CCCCC3)c1 | 8.0* | 2 | 5 | -2 | -2 | -2
O=C(Cc1ccccn1)N[C@H]1CC[C@@H](CCn2cc(-c3cccnc3)nn2)O[C@@H]1CO | x | x | x | 5 | x | x
C[C@@H]1CN([C@@H](C)CO)C(=O)Cc2cc(NC(=O)C3CCCCC3)ccc2O[C@@H]1CN(C)S(=O)(=O)c1ccc(F)cc1 | x | x | x | -29 | x | x
CC(=O)NC(c1ccc(C)cc1)c1cc(Cl)c2cccnc2c1O (stereo not drawn) | 7.0* | -50 | 1 | 5 | 6 | 2
CC1(c2nnc(-c3ccncc3)o2)CC(c2c(Cl)cccc2Cl)=NO1 (stereo not drawn) | 38* | 14 | 9 | 1 | 27* | 0
CCCCCCn1c(C(C)O)nc2ccccc21 (stereo not drawn) | 21* | 3 | 3 | 20 | 1 | -1
Cc1nc(SCC(=O)N2CC(C)OC(C)C2)nc(C)c1C (stereo not drawn) | 8.3* | 12 | -5 | x | 9.5* | 0
COc1cccc(CNC(=O)Cc2ccc(NC3=NC4CS(=O)(=O)CC4S3)cc2)c1 (stereo not drawn) | 1 | 12 | 15 | -5 | x | x
CN1C(=O)C(Cl)(Cl)C(=O)c2ccccc21 | 18* | 21 | x | -3 | 11* | 2
c1ccc(-c2nc(-c3ccccn3)no2)cc1 | -1 | 15 | 0 | 4 | x | x
N#Cc1ccc(-c2ccc3c(c2)[C@H]2[C@H](CCN2C(=O)C2CC2)[C@@H](CO)N3)cc1 | x | x | x | -15 | x | x
COc1ccc(NC(=O)Cn2c(=O)n(CC3CCCO3)c(=O)c3cc(OC)c(OC)cc32)cc1OC (stereo not drawn) | 9.9* | 23 | 9 | -2 | 8.8* | 0
Cc1ccc(NC2C(=O)NC(=O)NC2=O)cc1 | 17* | x | 11 | 41* | 16* | -1
CN(C)CCNC(=O)c1cccc(S(=O)(=O)Nc2ccc(F)cc2)c1 | 9.2* | 17 | 5 | -5 | -2 | -1
Cc1ccc(S(=O)(=O)Nc2ccc3c(c2)CC(=O)N([C@@H](C)CO)C[C@@H](C)[C@H](CN(C)CC2CCCCC2)O3)cc1 | x | x | x | 9 | x | x
C[C@H](CO)N1C[C@H](C)[C@@H](CN(C)Cc2ccc(Cl)c(Cl)c2)Oc2c(NC(=O)c3ccncc3)cccc2C1=O | 13* | x | -8 | -2 | 8.7* | 1
CC(NC(=O)c1cc2c(=O)n(C)c3ccccc3c2n1C)c1ccc2c(c1)OCCO2 (stereo not drawn) | 7.6* | 22 | 4 | -2 | 11* | -2
